# From PubChem BioAssay (NCATS)
# Values without a mark were called inactive. Records with an inconclusive call do not appear. Active and inactive are the calls of the source. Unless noted, calls come from the whole dose curve; as a rule, active = well fitted curve in either direction with a large enough effect (not every such curve was filed as active); inconclusive = small, poorly fitted or top-dose-only effect, or another doubt; inactive = flat fitted curve, though single readings scatter.
# How the values were obtained:
# [1] = AP1 Signaling Pathway (AID 357); settings: ME-180 AP-1-bla reporter, EGF-induced, beta-lactamase ratio, 5 h; at 17.2 µM (top of the series) unless noted;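 note: ME-180 reporter cells stimulated with EGF at its EC50 level; % is set by controls: 0 for no effect and ±100 for the full control effect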
# Outline: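 A ratiometric CCF4 readout (405 nm excitation; 460 and 530 nm emission) quantified AP-1-driven beta-lactamase in ME-180 cells after 5 h with compound and EC50 EGF; AC50 values were derived for activators and inhibitors.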
# [2] = NFAT Signaling Pathway (AID 444); settings: Jurkat NFAT-bla M1, carbachol, beta-lactamase ratio, 5 h; at 17.2 µM (top of the series) unless noted;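 note: carbachol stimulus at about its EC50 of 1 µM final; % is set by controls: 0 for no effect and ±100 for the full control effect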
# Outline: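 Jurkat cells with NFAT-driven β-lactamase reporter and co-expressed M1 receptor, stimulated with carbachol (final 1 uM, ~EC50), compound titration, 5 h at 37 °C. CCF4 loaded 1 h at RT; 460/530 nm ratio gave %activity and AC50.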
# [3] = target: Glucocorticoid receptor (Homo sapiens) (UniProt P04150); assay: GR-GFP Redistribution (AID 450;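 active = compounds whose dose series gives a full or clear partial fitted curve of increased nuclear translocation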; note: potency is the fitted concentration of half-maximal effect)
# Chain of Glucocorticoid receptor (Homo sapiens) (P04150 whole entry, looked up): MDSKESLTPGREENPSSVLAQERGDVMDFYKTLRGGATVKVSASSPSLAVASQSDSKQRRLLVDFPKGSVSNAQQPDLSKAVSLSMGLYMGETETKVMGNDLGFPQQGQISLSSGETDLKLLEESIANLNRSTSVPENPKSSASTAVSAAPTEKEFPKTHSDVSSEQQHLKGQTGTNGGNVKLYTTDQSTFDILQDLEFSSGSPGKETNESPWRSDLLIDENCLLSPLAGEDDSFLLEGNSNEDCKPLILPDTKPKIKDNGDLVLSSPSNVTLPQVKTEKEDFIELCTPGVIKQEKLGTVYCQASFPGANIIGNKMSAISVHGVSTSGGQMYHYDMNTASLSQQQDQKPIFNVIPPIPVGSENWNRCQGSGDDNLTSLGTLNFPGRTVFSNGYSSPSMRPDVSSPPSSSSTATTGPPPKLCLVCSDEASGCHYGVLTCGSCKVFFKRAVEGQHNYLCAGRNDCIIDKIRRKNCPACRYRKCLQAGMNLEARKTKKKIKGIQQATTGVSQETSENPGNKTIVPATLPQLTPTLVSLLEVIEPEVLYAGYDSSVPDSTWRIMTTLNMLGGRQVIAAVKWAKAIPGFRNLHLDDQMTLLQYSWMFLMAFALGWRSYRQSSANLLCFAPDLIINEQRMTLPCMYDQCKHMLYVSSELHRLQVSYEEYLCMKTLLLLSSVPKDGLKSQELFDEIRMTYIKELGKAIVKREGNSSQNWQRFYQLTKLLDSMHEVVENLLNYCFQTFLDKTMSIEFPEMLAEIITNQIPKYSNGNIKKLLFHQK
# [4] = target: Mitogen-activated protein kinase 10 (Mus musculus) (UniProt Q61831); assay: JNK3 AlphaScreen Assay (AID 530);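 note: kinase came from lysate of stimulated human HepG2 cells; signal reports phosphorylation of biotinylated GST-cJun 1-79 at Ser73 with 10 µM ATP; % is set by controls: 0 for no effect and ±100 for the full control effect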
# Outline: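 qHTS format: compounds tested as titrations against IL-1beta/TNF-alpha-activated HepG2 lysate JNK3 with biotin-GST-cJun substrate and 10 uM ATP at room temperature. Loss of anti-phospho-cJun AlphaScreen signal indicates inhibition.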
# [5] = qHTS Assay for Identification of Small Molecule Agonists for Thrombopoietin (TPO) Signaling Pathway (AID 917; active = well fitted curve in the direction sought with a large enough effect; an effect the other way counts as inactive or inconclusive; note: % is set by controls: 0 for no effect and ±100 for the full control effect)
# Outline: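 Luminescence from a Glycoprotein IIb promoter–driven luciferase reporter served as read-out in murine Ba/F3 cells carrying the human TPO receptor. Cells, deprived of IL-3 overnight, received compounds with 26 pM TPO and were incubated 24 hrs at 37 C.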
# [6] = target: Muscarinic acetylcholine receptor M1 (Rattus norvegicus) (UniProt P08482); assay: qHTS Assay for Antagonists of Acetylcholine Muscarinic M1 Receptor: Measurement of IP-One Response (AID 944; active = well fitted curve in the direction sought with a large enough effect; an effect the other way counts as inactive or inconclusive; note: nearly all actives have a fitted effect of over 75% in size)
# Chain of Muscarinic acetylcholine receptor M1 (Rattus norvegicus) (P08482 whole entry, looked up): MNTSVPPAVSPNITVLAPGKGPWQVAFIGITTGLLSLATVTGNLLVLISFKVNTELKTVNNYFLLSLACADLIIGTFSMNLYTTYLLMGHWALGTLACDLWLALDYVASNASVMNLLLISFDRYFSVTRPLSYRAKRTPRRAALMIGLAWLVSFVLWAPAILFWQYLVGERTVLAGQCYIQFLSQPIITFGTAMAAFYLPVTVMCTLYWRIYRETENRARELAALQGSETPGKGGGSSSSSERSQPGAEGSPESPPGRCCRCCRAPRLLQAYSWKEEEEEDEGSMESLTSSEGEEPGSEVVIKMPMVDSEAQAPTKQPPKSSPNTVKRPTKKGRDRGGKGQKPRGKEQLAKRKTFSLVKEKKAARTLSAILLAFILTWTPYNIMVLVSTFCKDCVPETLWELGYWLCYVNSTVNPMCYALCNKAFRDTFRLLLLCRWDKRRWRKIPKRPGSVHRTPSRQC
# Outline: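 CHO cells expressing rat M1 receptor, recovered overnight, were pre-incubated 10 min with compound, then stimulated 30 min with carbachol at EC80 (200 nM) in LiCl-containing buffer, pH 7.4. IP1 accumulation was read by HTRF (620/665 nm).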
# [7] = target: Cytochrome P450 3A4 (Homo sapiens) (UniProt P08684); assay: qHTS Assay for Activators of Cytochrome P450 3A4 (AID 885; active = well fitted curve in the direction sought with a large enough effect; an effect the other way counts as inactive or inconclusive; note: nearly all actives have a fitted effect of over 65% in size)
# Chain of Cytochrome P450 3A4 (Homo sapiens) (P08684 whole entry, looked up): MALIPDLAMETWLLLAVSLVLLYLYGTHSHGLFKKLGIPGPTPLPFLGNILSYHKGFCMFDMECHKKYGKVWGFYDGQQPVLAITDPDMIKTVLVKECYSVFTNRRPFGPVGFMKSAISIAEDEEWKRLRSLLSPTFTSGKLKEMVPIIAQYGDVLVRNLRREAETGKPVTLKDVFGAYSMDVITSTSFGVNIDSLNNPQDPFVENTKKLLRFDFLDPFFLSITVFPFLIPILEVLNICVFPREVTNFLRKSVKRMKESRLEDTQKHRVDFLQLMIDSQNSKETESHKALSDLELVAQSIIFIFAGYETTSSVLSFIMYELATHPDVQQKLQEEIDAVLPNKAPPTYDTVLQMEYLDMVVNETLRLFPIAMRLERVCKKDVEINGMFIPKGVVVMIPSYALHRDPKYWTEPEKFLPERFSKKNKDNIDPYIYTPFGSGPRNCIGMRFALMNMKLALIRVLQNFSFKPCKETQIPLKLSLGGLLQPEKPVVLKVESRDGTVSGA
# Outline: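 Signal was normalized against complete inhibition by 57 uM ketoconazole. The reaction used 20nM CYP3A4 with 25uM Luciferin-PPXE, 10-min compound preincubation and a 60-min NADPH-supported step at RT.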
# [8] = Stat Signaling Pathway (AID 446); settings: ME-180 SIE beta-lactamase reporter, IL-6 stimulated, 5 h; at 17.2 µM (top of the series) unless noted
# Outline: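 Reporter line: ME-180 cervical carcinoma, SIE-beta-lactamase. Treatment: compound with 40 pM IL-6, 5 hrs, 37 C, in low-serum OPTI-MEM with 10 mM HEPES pH 7.3. Detection: 460/530 nm fluorescence.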
smiles,measurement,setting,value
Cc1cc(=O)oc2c(CN3CCCCC3)c(O)c(Cl)cc12,"activity change, negative = inhibition",[1],22.5%
same,"activity change, negative = inhibition",[2],23.5%
same,Potency,[3],> 20.6 µM
CC(=O)c1ccc(O)c(CO)c1,"activity change, negative = inhibition",[1],12.6%
same,"activity change, negative = inhibition",[2],-1.78%
same,Potency,[3],> 20.6 µM
Cc1ccc(SCc2[nH]nc3c2C(c2ccc(C)o2)C(C#N)=C(N)O3)cc1 (stereo not given),"activity change, negative = inhibition",[1],-23.1%
same,"activity change, negative = inhibition",[2],-18.9%
same,Potency,[3],> 20.6 µM
O=C(NCCN1CCCCC1)c1ccc(=O)oc1,"activity change, negative = inhibition",[1],13.4%
same,"activity change, negative = inhibition",[2],6.11%
same,Potency,[3],> 20.6 µM
Cn1c(=O)cc(NCc2ccccc2)[nH]c1=O,"activity change, negative = inhibition",[1],15%
same,"activity change, negative = inhibition",[2],-6.77%
same,Potency,[3],> 20.6 µM
O=C1CC(c2ccccc2)n2nc(NS(=O)(=O)c3ccccc3)nc2N1 (stereo not given),"activity change, negative = inhibition",[1],22.4%
same,"activity change, negative = inhibition",[2],-10.9%
same,Potency,[3],> 20.6 µM
O=C(/C=C/c1ccccc1)c1ccccc1,"activity change, negative = inhibition",[1],19.8%
same,"activity change, negative = inhibition",[2],-14.4%
same,Potency,[3],> 20.6 µM
Cc1cc(=O)oc(C)c1C(=O)NCCN1CCOCC1,"activity change, negative = inhibition",[1],11.5%
same,"activity change, negative = inhibition",[2],7.8%
same,Potency,[3],> 20.6 µM
O=C(CC(c1ccccc1)c1ccco1)N1CCOCC1 (stereo not given),"activity change, negative = inhibition",[1],-9.46%
same,"activity change, negative = inhibition",[2],1%
same,Potency,[3],> 20.6 µM
Cc1ccc(Oc2nc3c(c(=O)n(Cc4ccccc4F)c(=O)n3C)n2C)cc1,"activity change, negative = inhibition",[1],-27.5%
same,"activity change, negative = inhibition",[2],11.5%
same,Potency,[3],> 20.6 µM
CCn1cc(C(=O)NCc2ccccn2)c(=O)c2cc(F)c(N3CCN(C)CC3)cc21,"activity change, negative = inhibition",[1],-1.53%
same,"activity change, negative = inhibition",[2],-29.8%
same,Potency,[3],> 20.6 µM
COc1cc2c(cc1OC)C1(CCCC1)C(N)=C2C#N,"activity change, negative = inhibition",[1],-17.7%
same,"activity change, negative = inhibition",[2],-1.71%
same,Potency,[3],> 20.6 µM
COCc1cc(C)nc(SCC(=O)Nc2ccc(C)c(C)c2)c1C#N,"activity change, negative = inhibition",[1],2.07%
same,"activity change, negative = inhibition",[2],3.23%
same,Potency,[3],> 20.6 µM
COc1cc(-c2nn3c(COc4ccccc4)nnc3s2)cc(OC)c1OC,"activity change, negative = inhibition",[1],0.0695%
same,"activity change, negative = inhibition",[2],11.1%
same,Potency,[3],> 20.6 µM
Cc1ccc(-c2nn3c(-c4cccc(Cl)c4)nnc3s2)cc1,"activity change, negative = inhibition",[1],24.6%
same,"activity change, negative = inhibition",[2],-1.56%
same,Potency,[3],> 20.6 µM
Oc1ccc(Br)cc1CNn1cnnc1,"activity change, negative = inhibition",[1],2.16%
same,"activity change, negative = inhibition",[2],9.44%
same,Potency,[3],> 20.6 µM
CC1(C)C2CCC1(C)C(OC(=O)CC(=O)O)C2 (stereo not given),"activity change, negative = inhibition",[1],4.82%
same,"activity change, negative = inhibition",[2],8.38%
same,Potency,[3],> 20.6 µM
Cc1ccnc(N2CCN(c3c4c(c(C#N)c5nc6ccccc6n35)CCC4)CC2)c1,"activity change, negative = inhibition",[1],-8.81%
same,"activity change, negative = inhibition",[2],-1.93%
same,Potency,[3],> 20.6 µM
CC1(C(=O)CSc2ncn[nH]2)CCC(=O)O1 (stereo not given),"activity change, negative = inhibition",[1],-3.81%
same,"activity change, negative = inhibition",[2],2.7%
same,Potency,[3],> 20.6 µM
COC(=O)c1ccc(C2NC(C(=O)O)CS2)cc1 (stereo not given),"activity change, negative = inhibition",[1],5.95%
same,"activity change, negative = inhibition",[2],6.25%
same,Potency,[3],> 20.6 µM
CCCCCCCCCC(=O)N[C@@H](CN1CCOCC1)[C@@H](O)c1ccccc1,Potency,[4],inactive
same,Potency,[5],inactive
same,Potency,[6],inactive
CCCCCCCCCCCCCCCCCC(=O)NC[C@@H](COP(=O)([O-])OCC[N+](C)(C)C)OCC,Potency,[7],inactive
same,Potency,[5],inactive
Cc1ccc2cc(CN(C(=O)c3ccco3)c3ccccc3C)c(=O)[nH]c2c1,"activity change, negative = inhibition",[1],-25.5%
same,"activity, negative = inhibition",[8],-12.8%
same,Potency,[3],> 20.6 µM
CCSc1nc2sc3c(c2c(=O)n1C1CCCCC1)CCN(C)C3,"activity change, negative = inhibition",[1],4.46%
same,"activity, negative = inhibition",[8],24.3%
same,Potency,[3],> 20.6 µM
CC(C)OC(=O)c1nn2c(C(F)(F)F)cc(-c3ccc(Br)o3)nc2c1Br,"activity change, negative = inhibition",[1],-6.76%
same,"activity, negative = inhibition",[8],8.51%
same,Potency,[3],> 20.6 µM
Cn1c(OCc2ccco2)nc2c1c(=O)n(Cc1ccc(Cl)c(Cl)c1)c(=O)n2C,"activity change, negative = inhibition",[1],-3.54%
same,"activity, negative = inhibition",[8],0.615%
same,Potency,[3],> 20.6 µM
O=C(c1cc(N2CCCCC2)nc2ccccc12)N1CCOCC1,"activity change, negative = inhibition",[1],-15.6%
same,"activity, negative = inhibition",[8],4.94%
same,Potency,[3],> 20.6 µM
N#Cc1c(-c2ccccc2Cl)cc(C2CC2)nc1N,"activity change, negative = inhibition",[1],4.21%
same,"activity, negative = inhibition",[8],-2.15%
same,Potency,[3],> 20.6 µM
CCCCC(=O)C1CCN(Cc2ccccc2)CC1,"activity change, negative = inhibition",[1],4.33%
same,"activity, negative = inhibition",[8],3.33%
same,Potency,[3],> 20.6 µM
CCOC(=O)c1nc2nc(C)c(Cl)c(=O)n2[nH]1,"activity change, negative = inhibition",[1],-6.21%
same,"activity, negative = inhibition",[8],5.64%
same,Potency,[3],> 20.6 µM
CC(NC(=O)OC(C)(C)C)C(=O)Oc1ccc2ccc(=O)oc2c1 (stereo not given),"activity change, negative = inhibition",[1],24.1%
same,"activity, negative = inhibition",[8],10.7%
same,Potency,[3],> 20.6 µM
COc1ccc(Cn2c(=O)c3c(nc(NCCO)n3C)n(C)c2=O)cc1,"activity change, negative = inhibition",[1],1.13%
same,"activity, negative = inhibition",[8],-24.4%
same,Potency,[3],> 20.6 µM
Cc1ccc2c(c1)[C@@H]1CN(C)CC[C@@H]1N2S(=O)(=O)c1ccc(F)cc1,"activity change, negative = inhibition",[1],12.8%
same,"activity, negative = inhibition",[8],5.84%
same,Potency,[3],> 20.6 µM
O=C(NCc1ccco1)c1cnn2c(C(F)(F)F)cc(-c3ccco3)nc12,"activity change, negative = inhibition",[1],-3.32%
same,"activity, negative = inhibition",[8],10.1%
same,Potency,[3],> 20.6 µM
C=C(C)CSc1nnc2n(C)c(=O)c3c4c(sc3n12)CCC4,"activity change, negative = inhibition",[1],-2.43%
same,"activity, negative = inhibition",[8],2.61%
same,Potency,[3],> 20.6 µM
CCCn1c(SCC#N)nc2c(c1=O)C1(CCCC1)Cc1ccccc1-2,"activity change, negative = inhibition",[1],13.8%
same,"activity, negative = inhibition",[8],2.26%
same,Potency,[3],> 20.6 µM
c1coc(-c2nnc3sc(Cc4cccs4)nn23)c1,"activity change, negative = inhibition",[1],-15.4%
same,"activity, negative = inhibition",[8],-17.3%
same,Potency,[3],> 20.6 µM
